Compound activity: PubChem, Bradner/Qi Labs at DFCI
CBX7 AlphaScr: inhibitors of human CBX7 binding to H3K27me3 peptide; AlphaScreen His6-CBX7 / biotin-H3K27me3 peptide binding; active compounds read low; AID 1224903; normalised signal (fraction of DMSO) (concentration not given with the values); actives 1.1% (n = 66,000); O95931; in the data active means normalised signal below about 0.5
Target sequence (O95931 whole entry, looked up): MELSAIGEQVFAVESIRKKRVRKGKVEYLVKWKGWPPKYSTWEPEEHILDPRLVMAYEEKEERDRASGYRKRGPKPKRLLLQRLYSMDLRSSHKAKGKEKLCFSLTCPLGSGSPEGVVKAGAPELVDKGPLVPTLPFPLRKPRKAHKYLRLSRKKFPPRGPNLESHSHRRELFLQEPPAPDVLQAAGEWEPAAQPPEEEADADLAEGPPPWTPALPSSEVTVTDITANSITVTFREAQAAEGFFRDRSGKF
Starred values were filed as active, the others as inactive. Only a selection was taken, and hits are over-represented in it overall.

SMILES | CBX7 AlphaScr
CCc1ccc(-c2nc(CSCC(=O)NC3CCCCCC3)c(C)o2)cc1 | 0.4*
Cc1c(C(=O)NCCCN2CCOCC2)oc2ccc(S(=O)(=O)N3CC(C)CC(C)C3)cc12 (stereo unspecified) | 1.1
COc1cc(Nc2nc(-c3ccc(S(=O)(=O)N4CCCCC4)cc3)cs2)c(OC)cc1Cl | 0.59
Cc1cc(C)n(-c2nc3ccccc3nc2Nc2ccc(N(C)C)cc2)n1 | 0.22*
CCOc1ccc(CN2C(=O)c3ccccc3C2C(=O)NC2CCCCCCC2)cc1OC (stereo unspecified) | 1
Cc1cccc(NC(=O)C(=O)NCCCn2ccnc2)c1 | 0.42*
CC(C)C(=O)Nc1c(-c2ccc(F)cc2)nc2ccccn12 | 1.1
CCCCN(CCCC)S(=O)(=O)c1ccc(C(=O)Nc2nnc(-c3ccccc3Cl)o2)cc1 | 1
O=C(Nc1ccccc1C(=O)Nc1ccccn1)c1ccccc1 | 1
Cc1cccc(NC(=O)c2ccccc2NC(=O)c2cccc(S(=O)(=O)N3CCC(C)CC3)c2)c1 | 0.94
CC1CCCCC1NC1CC(=O)N(c2ccccc2)C1=O (stereo unspecified) | 1
Cc1cccc(NC(=O)CSc2nccn2-c2ccc(Cl)cc2)c1 | 0.45*
COCc1nnc(NC(=O)c2ccc(S(=O)(=O)N3CC(C)CC(C)C3)cc2)o1 (stereo unspecified) | 0.82
O=C1CC(Cc2ccc(Cl)cc2)C(=O)N1c1ncccn1 (stereo unspecified) | 1.2
COc1ccc(C2C(C(=O)NCc3ccc(F)cc3)c3ccccc3C(=O)N2C)cc1OC (stereo unspecified) | 1.1
CCCCN(CC)S(=O)(=O)c1ccc2[nH]c(=O)cc(C(=O)NCCN(CC)c3ccccc3)c2c1 | 0.92
Cc1c(NC(=O)c2cncc(Br)c2)cccc1-c1nc2ccccc2o1 | 0.96
COc1ccc(-n2ccnc2SCC(=O)Nc2cccc(C)c2)cc1 | 0.61
Cc1ccc(-c2cc3c(n2-c2ccccc2)CC(C)(C)CC3=O)cc1 | 0.95
N#Cc1nc(COc2ccccc2F)oc1N1CCCC1 | 0.88
COc1ccc(Nc2cc(C(=O)N3CCCC3)c3ccccc3n2)cc1 | 0.95
CC(C)N(Cc1nc(-c2ccc(Cl)cc2)no1)C(=O)c1ccc(F)cc1 | 0.97
Brc1cccc(-c2nc3ccccn3c2Nc2ccc3c(c2)OCCO3)c1 | 0.44*
Cc1oc(-c2ccc(Cl)cc2)nc1CN1CCC(C(=O)NCCC2=CCCCC2)CC1 | 1.1
O=C(Nc1ccc(Br)cc1)c1nc[nH]c1C(=O)O | 0*
SMILES | CBX7 AlphaScr
CCOC(=O)c1oc2ccccc2c1NC(=O)c1ccc(S(=O)(=O)N(C)Cc2ccccc2)cc1 | 1
Cc1ccc(S(=O)(=O)C2(C(=O)N3CCN(C(c4ccccc4)c4ccc(Cl)cc4)CC3)CC2)cc1 (stereo unspecified) | 0.84
Cc1c(NC(=O)c2ncn[nH]2)cccc1-c1nc2ccccc2s1 | 0.18*
O=C1c2cccnc2C(Nc2ccc(F)cc2)N1Cc1ccc(F)cc1 (stereo unspecified) | 0.84
CC1CN(S(=O)(=O)c2ccc(C(=O)Nc3nnc(-c4ccc(F)cc4)o3)cc2)CC(C)O1 (stereo unspecified) | 0.012*
Cc1nc2ccccn2c1-c1csc(Nc2ccc(Br)cc2Br)n1 | 0.8
Cc1nc(C)c(-c2csc(Nc3cccc(O)c3)n2)s1 | 0.54
O=C(CCCn1c(=O)[nH]c2ccc(Br)cc2c1=O)NCc1ccc2c(c1)OCO2 | 0.93
Cc1ccc(C)c(NCC(O)Cn2c3ccccc3c3ccccc32)c1 (stereo unspecified) | 0.68
CC(=O)c1nn(-c2ccc(Cl)cc2)cc1C(=O)c1ccco1 | 0.99
CCN(CC)CCNC(=O)C1CCN(Cc2nc(-c3ccc(Cl)cc3)oc2C)CC1 | 1.4
CCOc1ccc2nc(N3CCCC(C(=O)N4CCN(c5ncccn5)CC4)C3)sc2c1 (stereo unspecified) | 0.94
CC1CCN(Cc2cc(Cn3ccnc3)c3cccnc3c2O)CC1 | 0.0061*
CCCOc1ccc(-c2nc(N3CCCCCC3)c3ccccc3n2)cc1 | 1.1
COc1ccc(N2CCN(c3oc(COc4ccccc4F)nc3C#N)CC2)cc1 | 0.55
CCc1ccc(NC(=O)CSc2nccn2-c2cccc(OC)c2)cc1 | 0.87
Cc1nn(CC(=O)NCCc2c(C)[nH]c3ccc(OCc4ccccc4)cc23)c(C)c1Cl | 0.48*
CC1(C)Cc2ccccc2-c2nnc(-c3cccnc3)n21 | 0.99
COc1ccc(Br)cc1CNC(=O)CCCc1cn(C)c2ccccc12 | 0.42*
O=C(NCc1cccnc1)c1cc(-c2cccc(O)c2)on1 | 1
COc1ccc(N2CCN(CCCNC(=O)CCn3c(=O)[nH]c4ccsc4c3=O)CC2)cc1 | 1
NC(=O)c1oc2ccccc2c1NC(=O)c1ccc(S(=O)(=O)N2CCCc3ccccc32)cc1 | 0.79
COc1ccc(-c2nc3ccccc3o2)cc1NC(C)=O | 1.1
CCn1cnc2cc(NCc3ccc(OC)c(OC)c3)ccc21 | 0.95
CCOc1ccc(CC(=O)NCCc2cc3c(OC)ccc(OC)c3[nH]c2=O)cc1 | 1
SMILES | CBX7 AlphaScr
CCOC(=O)c1cnc2c(OC)cccc2c1N1CCC(C)CC1 | 0.65
COc1ccc(Cl)cc1-n1cc(-c2ccccc2)nc1SCC(=O)Nc1ccccc1C | 0.69
COc1ccc(NC(=O)C2CCN(S(=O)(=O)c3cnc[nH]3)CC2)c(OC)c1 | 0.84
CCC1Sc2ccccc2N(CC(=O)NCc2ccc(F)cc2)C1=O (stereo unspecified) | 1.1
COc1ccc(-n2c3c(cc(C(=O)Nc4cccc(F)c4)c2=O)C(=O)CC(C)(C)C3)cc1 | 1
Cc1cccc(C(=O)Nc2ccc3nc(SCC(=O)N4CCOCC4)sc3c2)c1 | 0.91
CCOC(=O)c1cnc2ccc(C)cc2c1Nc1ccc(OCC)cc1 | 0.93
COc1cccc(NC(=O)C2CCN(C(=O)c3cnn(-c4ccccc4)c3-n3cccc3)CC2)c1 | 0.98
N#Cc1nc(COc2ccc(Cl)cc2)oc1N1CCOCC1 | 1.2
Cc1cc(OCC(O)CN2CCC(C)CC2)ccc1Cl (stereo unspecified) | 1.1
COc1ccccc1Nc1nc(-c2c(C)nc3sccn23)cs1 | 0.32*
CCOc1ccc(Nc2nc(-c3c(C)nc4ncccn34)cs2)cc1 | 0.88
CC(C)(C)c1ccc2c(c1)N(CC(=O)NCc1ccc3c(c1)OCO3)C(=O)CO2 | 1.1
CCCCN(C)CCCNC(=O)c1cc(Nc2ccc(OC)c(OC)c2)nc2ccccc12 | 0.74
O=C(CCc1cn(Cc2ccccc2)c2ccccc12)NCCc1ccc(Cl)cc1 | 0.94
c1ccc(Nc2c(-c3ccc(N4CCOCC4)cc3)nc3ccccn23)cc1 | 1.1
O=C(Cn1ncc2ccsc2c1=O)NCc1ccccc1Cl | 1.2
COc1ccc(-c2cc(C(=O)NCCC(C)C)c3cc(C(C)C)ccc3n2)cc1 | 1.1
O=S(=O)(Nc1nccs1)c1ccc(Nc2nnc(-c3ccccc3)c3ccccc23)cc1 | 0.046*
